# Several values for one entry are separate records, joined by “and”; a condition that tells them apart may be missing. Identical values can stand only once. Results filed as inconclusive are left out. Where a call stands in place of a potency, no number is given. Where a structure was tested more than once in an assay, its records may differ in their call. Activity calls are given as the source filed them. Unless noted, the call rests on the fitted dose curve; in most records, active means well fitted curve in the direction sought with a large enough effect in the repeat runs; inconclusive means weak or mixed curves; inactive means no such curve, though single readings can be large; an effect the other way counts as inactive or inconclusive.
# Columns and labels:
# [1] = qHTS assay to identify small molecule agonists of the RXR signaling pathway - cell viability counter screen (AID 1159529); further: nearly all actives have a fitted effect of over 50% in size; further: potency means the concentration at half of the fitted maximal effect; on activity change, negative = cytotoxicity: series mostly up to about 77 µM
# Method in brief: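 CellTiter-Glo luminescence gave viability in the wells also read for beta-lactamase. Cells (RXR-alpha-UAS-bla HEK 293T, 2% charcoal-stripped FBS medium) had 5 hr plating, then 16 hr compound exposure at 37 C; tetraoctyl ammonium bromide served as positive control.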
# [2] = qHTS assay to identify small molecule antagonists of the retinoid acid receptor (RAR) signaling pathway - cell viability counter screen (AID 1159551); further: nearly all actives have a fitted effect of over 35% in size
# Method in brief: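 Cytotoxicity counter screen: ATP content quantified by CellTiter-Glo luminescence in C3RL4 cells treated 6 hr at 37 C with compound and retinol (1 uM final). Cells plated at 1,000/well and cultured overnight before dosing.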
# [3] = qHTS assay to identify small molecule antagonists of the retinoic acid receptor (RAR) signaling pathway (AID 1159552; further: nearly all actives have a fitted effect of over 50% in size; further: potency means the concentration at half of the fitted maximal effect)
# Method in brief: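 Luminescent RARE reporter read-out in C3RL4 cells: 6 hr co-treatment at 37 C of test compounds with retinol at 1 uM final. Cells plated overnight beforehand; luciferase reagent incubated 30 min at room temperature before reading.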
# [4] = qHTS assay to identify small molecule agonists of the retinoic acid receptor (RAR) signaling pathway (AID 1159553); further: potency means the concentration at half of the fitted maximal effect
# Method in brief: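 Luminescence was measured 30 min after luciferase reagent addition at room temperature. Before that, C3RL4 reporter cells (1,000 per well, plated overnight) were treated with compound for 6 hr at 37 C and 5% CO2.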
# [5] = qHTS assay to identify small molecule antagonists of the estrogen related receptor (ERR) signaling pathway - cell viability counter screen (AID 1224818);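 further: series mostly up to about 46 µM; viability measured after 17.5 h of compound exposure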
# Method in brief: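 Cytotoxicity counter screen: fluorescence from CellTiter-Fluor, added after 17.5 h compound exposure at 37 C and read 30 min later. ERR cell line seeded at 2,000 cells/well, preincubated 6 h before dosing.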
# [6] = qHTS assay to identify small molecule antagonists of the estrogen related receptor (ERR) signaling pathway (AID 1224819; further: nearly all actives have a fitted effect of over 50% in size; further: potency means the concentration at half of the fitted maximal effect)
# Method in brief: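 LOPAC library screened for antagonism as reduced One-Glo luminescence in ERR reporter cells (2,000/well). Compounds were added after 6 h pre-incubation and left 18 h at 37C; reading followed a 30 min room-temperature reagent step.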
# [7] = qHTS assay to identify small molecule agonists of the estrogen related receptor (ERR) signaling pathway (AID 1224820)
# Method in brief: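 Following a 6 h settling period, 2,000 ERR cells per well receive DMSO-dissolved compounds by pin tool and incubate 18 h at 37 C; agonist activity is scored from One-Glo luminescence read 30 min post-addition.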
# [8] = system: estrogen-related receptor alpha (ERRalpha) with PGC-1alpha coactivator, human; test: qHTS assay to identify small molecule antagonists of the estrogen related receptor signaling pathway with the pleiotropic PPARgamma coactivator (PGC) (AID 1224821; calls by dose curve; further: nearly all actives have a fitted effect of over 50% in size; further: potency means the concentration at half of the fitted maximal effect)
# Method in brief: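 Screening used NTP's PGC/ERR cells, dosed via pin tool with compound in DMSO alongside positive and negative controls. After 18 h at 37 C, One-Glo reagent sat 30 min at room temperature before luminescence detection.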
# [9] = qHTS assay to identify small molecule antagonists of the estrogen related receptor signaling pathway with the pleiotropic PPARgamma coactivator (PGC) cell viability counter screen (AID 1224822; further: potency means the concentration at half of the fitted maximal effect)
# Method in brief: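 Viability counter-screen read by fluorescence intensity after 30 min with CellTiter-Fluor at 37 C; PGC/ERR reporter cells were exposed to compounds for 17.5 h at 37 C following a 6 h preincubation.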
# [10] = qHTS assay to identify small molecule agonists of the estrogen related receptor signaling pathway with the pleiotropic PPARgamma coactivator (PGC) (AID 1224823)
# Method in brief: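 In this quantitative high-throughput screen, an 18 h, 37 C treatment of PGC/ERR cells with compounds in DMSO preceded a One-Glo luminescence read taken after 30 min at room temperature.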
smiles,measurement,setting,value
CNC1(C)C2CCC(C2)C1(C)C (stereo not given),Potency,[1],inactive
same,Potency,[2],inactive
same,Potency,[3],inactive
same,Potency,[4],inactive
same,Potency,[5],inactive
same,Potency,[6],inactive
same,outcome,[7],inactive
same,Potency,[8],inactive
same,Potency,[9],inactive
same,outcome,[10],inactive
COC(=O)c1cccc(C(=O)OC)c1,Potency,[1],inactive
same,Potency,[2],inactive
same,Potency,[3],inactive
same,Potency,[4],inactive
C1COC(NC(C2CC2)C2CC2)=N1,Potency,[1],inactive
same,Potency,[2],inactive
same,Potency,[3],inactive
same,Potency,[4],inactive
same,Potency,[5],inactive
same,Potency,[6],inactive
same,Potency,[8],inactive
same,Potency,[9],inactive
same,outcome,[10],inactive
CC(C)(C)NCC(O)c1cc(O)cc(O)c1 (stereo not given),Potency,[1],inactive
same,Potency,[2],inactive
same,Potency,[3],inactive
same,Potency,[4],inactive
same,Potency,[5],inactive
same,Potency,[9],inactive
COc1nc(C)nc(Cl)c1NC1=NCCN1,Potency,[1],inactive
same,Potency,[2],inactive
same,Potency,[3],inactive
same,Potency,[4],inactive
same,Potency,[5],inactive
same,Potency,[9],inactive
OCCOCCN1CCN(C(c2ccccc2)c2ccc(Cl)cc2)CC1 (stereo not given),Potency,[1],21.6 µM (active)
same,Potency,[2],inactive
same,Potency,[3],60.3 µM (active) and inactive
same,Potency,[4],inactive
Nc1ccc(O)cc1,Potency,[1],inactive
same,Potency,[2],inactive
same,Potency,[3],inactive
same,Potency,[4],20.1 µM (active)
NC(Cc1ccc(Cl)cc1)C(=O)O (stereo not given),"activity change, negative = cytotoxicity",[1],5.89% [at 0.29 µM] (inactive)
same,"activity change, negative = cytotoxicity",[2],2.93% [at 0.349 µM] (inactive)
same,"activity, negative = inhibition",[3],4.68% [at 0.349 µM] (inactive)
same,activation,[4],0.724% [at 0.756 µM] (inactive)
same,Potency,[5],inactive
same,Potency,[6],inactive
same,outcome,[7],inactive
same,Potency,[8],inactive
same,Potency,[9],inactive
same,outcome,[10],inactive
CC(=O)N[C@@H](CS)C(=O)O,Potency,[1],inactive
same,Potency,[2],inactive
same,Potency,[3],inactive
same,Potency,[4],inactive
same,Potency,[5],inactive
same,Potency,[9],inactive
Cc1cccc([N+](=O)[O-])c1C(=O)O,Potency,[1],inactive
same,Potency,[2],inactive
same,Potency,[3],inactive
same,Potency,[4],inactive
O=C(Oc1ccccc1)c1ccccc1O,Potency,[1],inactive
same,Potency,[2],inactive
same,Potency,[3],inactive
same,Potency,[4],inactive
COC(c1ccccc1)(c1ccccc1)[C@H](Oc1nc(C)cc(C)n1)C(=O)O,Potency,[1],inactive
same,Potency,[2],inactive
same,Potency,[3],inactive
same,Potency,[4],inactive
CC(C)CCOC(=O)c1ccc(N(C)C)cc1,Potency,[1],inactive
same,Potency,[2],inactive
same,Potency,[3],inactive
same,Potency,[4],2.11 µM (active)
CC(C)(O)CCC(C)(C)O,Potency,[1],inactive
same,Potency,[2],inactive
same,Potency,[3],inactive
same,Potency,[4],inactive
NC(N)=Nc1nc(CSCC/C(N)=N/S(N)(=O)=O)cs1,Potency,[1],inactive
same,Potency,[2],inactive
same,Potency,[3],inactive
same,Potency,[4],inactive
same,Potency,[5],inactive
same,Potency,[6],inactive
same,outcome,[7],inactive
same,Potency,[8],inactive
same,Potency,[9],inactive
same,outcome,[10],inactive
CC(C)CCOCc1ccccc1,Potency,[1],inactive
same,Potency,[2],inactive
same,Potency,[3],inactive
same,Potency,[4],inactive
CC(N)=O,Potency,[1],inactive
same,Potency,[2],inactive
same,Potency,[3],inactive
same,Potency,[4],inactive
same,Potency,[5],inactive
same,Potency,[9],inactive
NC(N)=NC(=O)Cc1c(Cl)cccc1Cl,Potency,[1],inactive
same,Potency,[2],inactive
same,Potency,[3],inactive
same,Potency,[4],inactive
same,Potency,[5],inactive
same,Potency,[6],inactive
same,outcome,[7],inactive
same,Potency,[8],inactive
same,Potency,[9],inactive
same,outcome,[10],inactive
NNCCc1ccccc1,Potency,[1],inactive
same,Potency,[2],inactive
same,Potency,[3],inactive
same,Potency,[4],1.37 µM (active) and 9.44 µM (active)
same,Potency,[5],inactive
same,Potency,[9],inactive
CC(C(O)c1ccc(O)cc1)N1CCC(Cc2ccccc2)CC1 (stereo not given),Potency,[1],inactive
same,Potency,[2],inactive
same,Potency,[3],inactive
same,Potency,[4],inactive
same,Potency,[5],inactive
same,outcome,[7],inactive
same,outcome,[10],inactive
COc1ccc(Cc2cnc(N)nc2N)cc1OC,Potency,[1],inactive
same,Potency,[2],inactive
same,Potency,[3],inactive
same,Potency,[4],inactive
CCOC(=O)C(C)C(C)=O (stereo not given),Potency,[1],inactive
same,Potency,[2],inactive
same,Potency,[3],inactive
same,Potency,[4],inactive
O=C(O)c1cc(Cl)cc(Cl)c1,Potency,[1],inactive
same,Potency,[2],inactive
same,Potency,[3],inactive
same,Potency,[4],inactive
COc1cc(C(=S)N2CCOCC2)ccc1O,Potency,[1],inactive
same,Potency,[2],inactive
same,Potency,[3],inactive
same,Potency,[4],inactive
CC(=O)CC(C)=O,Potency,[1],inactive
same,Potency,[2],inactive
same,Potency,[4],inactive
COc1ccc(CCN(C)CCCC(C#N)(c2ccc(OC)c(OC)c2)C(C)C)cc1OC (stereo not given),Potency,[2],inactive
same,Potency,[5],inactive
CNCCC(Oc1ccc(C(F)(F)F)cc1)c1ccccc1 (stereo not given),Potency,[1],27.2 µM (active) and 23.9 µM (active)
same,Potency,[2],inactive
same,Potency,[3],53.8 µM (active)
same,Potency,[5],inactive
Clc1ccc2c(c1)C(N1CCNCC1)=Nc1ccccc1O2,Potency,[1],inactive
same,Potency,[2],inactive
same,Potency,[5],inactive
O=c1n(CC2CO2)c(=O)n(CC2CO2)c(=O)n1CC1CO1 (stereo not given),Potency,[2],inactive
same,Potency,[3],inactive
same,Potency,[4],inactive
CCN(CC)C(=S)SSC(=S)N(CC)CC,Potency,[1],199 nM (active) and 213 nM (active)
same,Potency,[2],inactive
same,Potency,[6],10.9 µM (active) and 16.2 µM (active)
same,outcome,[7],inactive
same,Potency,[8],386 nM (active) and 1.39 µM (active)
same,Potency,[9],386 nM (active) and 220 nM (active)
same,outcome,[10],inactive

# Source: PubChem BioAssay (Tox21)
